Sampled rows, rich in hits. Any-hit rate of the full collection: about 17%.
HepG2 viability: counter-screen for TGF-b inhibitors: cytotoxicity in HepG2 cells. 410,000 compounds, 0.76% hits. HepG2 CAGA-GFP viability, ATP luminescence, 18 h. AID 588856. Potency, µM (titrated, usually from 46.1 µM), for inactives: top-dose activity change, negative = cytotoxicity, actives largely listed as cytotoxic
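HepG2 CAGA-GFP cells (1000/well, DMEM with 1% FBS) received compound, then TGF-beta at 500 pg/mL final, and were incubated 18 hours at 37 degrees C. Viability was read by CellTiter-Glo luminescence. Media-only wells were set as complete cell-killing and DMSO as no toxicity.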
DT40 TDP1 no CPT: qHTS for Inhibitors of human tyrosyl-DNA phosphodiesterase 1 (TDP1): qHTS in cells in absence of CPT; Potency, µM (titrated, usually from 46.2 µM), without a hit: at the highest dose activity change, negative = growth inhibition, hits mostly inhibitors; AID 686978, 2013; 420,000 compounds, 15% hits; DT40 Tdp1-/- hTDP1 cells, no CPT, ATP luminescence, 48 h; further: on the % scale 0 is the no-effect control and ±100 the full control effect; nearly all actives have a fitted effect of over 55% in size
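Luminescent ATP content (CellTiter-Glo) served as the growth readout. Knockout chicken DT40 cells expressing human TDP1 were exposed to compounds without camptothecin for a minimum 48 hr at 37 °C.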
TGFb SMAD3 inh: blocks TGF-b signaling | Potency, µM (top dose mostly 46.1 µM), inactives show at the highest dose activity, negative = inhibition, most hits filed as inhibitors | 410,000 compounds, 1.2% hits | HepG2 CAGA-GFP TGF-b/SMAD3 reporter, GFP fluorescence, 18 h; TGF-beta stimulated, 500 pg/mL final; further: on the % scale 0 is the no-effect control and ±100 the full control effect; nearly all actives have a fitted effect of over 65% in size
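First, reporter cells (HEPG2 CAGA-GFP) rested 2 h at 37 degrees C. Next, compounds were pinned in and TGF-beta added to 500 pg/mL final. After 18 h, GFP was imaged per cell and summed per well.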
HT1080-NT tox: kills 2HG-producing HT-1080-NT fibrosarcoma cells; HT-1080-NT fibrosarcoma viability, CellTiter-Glo ATP luminescence, 48 h; Potency, µM (doses to about 46.1 µM), inactives show at the top dose activity, negative = less viability, hits mostly cytotoxic; 360,000 compounds, 1.6% hits; AID 686970;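 further: NT is the 2HG producing partner of a matched IDH1 knockdown line; 0% = DMSO-treated cells and -100% = media-only wells without cells; nearly all actives have a fitted effect of over 55% in size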
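Compounds were tested in concentration-response format on HT-1080-NT cells for 48 hours at 37 degrees C. Cell viability came from CellTiter-Glo luminescence; curves were classified by r2, response magnitude and activity.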
DT40 TDP1 CPT: growth inhibition of DT40 Tdp1-/-;hTDP1 cells with camptothecin (screen for TDP1 inhibitors). chicken DT40 Tdp1-/-;hTDP1 cells + 20 nM CPT, ATP luminescence, 48 h. Potency, µM (series often up to 46.2 µM), for inactives: at the highest dose activity change, negative = growth inhibition, most hits filed as inhibitors. 420,000 compounds, 12% hits; further: on the % scale 0 is the no-effect control and ±100 the full control effect; nearly all actives have a fitted effect of over 55% in size
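Chicken DT40 Tdp1-/- cells stably complemented with human TDP1 were seeded at 400 cells/well in medium containing 20 nM camptothecin, exposed to pin-transferred compounds, and grown at 37 °C for at least 48 hr. Viability was read as ATP luminescence.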
HT1080 IDH1KD tx: kills HT-1080 cells with IDH1 knockdown; HT-1080 IDH1 knockdown viability, ATP luminescence, 48 h; AID 686971; 360,000 compounds, 2% hits; Potency, µM (highest dose often 46.1 µM), for inactives: at the top dose activity, negative = toxicity, usual class: cytotoxic;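 further: 0% = DMSO wells and -100% = cell-free medium wells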
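Cytotoxicity counter-line: IDH1KD HT-1080, 48 h, CellTiter-Glo. Curves classed by r2, magnitude and activity.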
* marks the source's active call; other numbers are inactive results; ? = inconclusive; · = no result given; [ ] = remark or other dose. The call rests on the fitted dose curve; in most records, active means well fitted curve in the direction sought with a large enough effect; inconclusive means small, poorly fitted or top-dose-only effect, or another doubt; inactive means no such curve, though single readings can be large; an effect the other way counts as inactive or inconclusive. Potency means the concentration at half of the fitted maximal effect.

SMILES	HepG2 viability	DT40 TDP1 no CPT	TGFb SMAD3 inh	HT1080-NT tox	DT40 TDP1 CPT	HT1080 IDH1KD tx
O=c1[nH]c(=S)[nH]c2c1C(c1ccc(Cl)cc1)OC(CCc1ccccc1)C2 (stereo not drawn)	2%	?	?	7%	?	1%
COc1ccccc1/C=C/C1(C(=O)NC2CCCC2)CC(=O)N1c1ccccc1 (stereo not drawn)	8%	7.3µM*	?	16µM*	6.5µM*	?
CCCCC/C=C\C/C=C\CCCCCCCC(=O)NC(C)c1ccccc1 (stereo not drawn)	·	3%	·	·	-15%	·
O=C(NCCCCc1ccccc1)NC[C@@H]1CC[C@@H](Cc2ccc(-c3ccccc3)cc2)O1	-26%	15µM*	?	-16%	16µM*	-21%
O=[N+]([O-])c1ccc(N2CCSCC2)cc1	-10%	5%	-21%	11%	17%	3%
Cc1ccc(C(=O)Nc2ccc(S(=O)(=O)NCc3ccco3)cc2)cc1	-3%	?	-2%	?	?	?
Cc1ccc(/C=C/c2onc(C)c2S(=O)(=O)N2CCC(C(=O)Nc3cccc(C#N)c3)CC2)cc1	4%	3.7µM*	-25%	·	3.3µM*	·
COC(=O)[C@@]1(Cc2ccc(OC)cc2)[C@H]2c3cc(C(=O)N4CCCC4)n(CCc4ccc(OC)c(Br)c4)c3C[C@H]2CN1C(=O)c1ccccc1	·	21µM*	·	23%	15µM*	6%
C=CCn1c(SCC(=O)N2CCOCC2)nc2c([nH]c3ccccc32)c1=O	-23%	?	?	-12%	?	-11%
COc1ccc(NC(=O)c2cc3c(s2)-c2c(C)cccc2OC3)cc1Cl	-46%	?	-29%	·	?	·
O=C(Cn1cnc2c(cnn2-c2ccccc2)c1=O)Nc1cc(S(=O)(=O)N2CCOCC2)ccc1Cl	4%	23µM*	2%	-5%	?	-5%
CCc1ccc2c(CN3CCN(Cc4ccccc4)CC3)cc(=O)oc2c1	-9%	?	6%	-10%	-23%	-18%
CC(C)Cc1cc(C(=O)Nc2ccc3c(c2)OCO3)no1	-22%	-25%	5%	?	-16%	5.2µM*
CCC(CCC(C)C1CCC2C3CC=C4CC(OC(C)=O)CC[C@@]4(C)C3CC[C@@]12C)C(C)C (stereo partly drawn)	·	-11%	·	·	-22%	·
C=CCC[C@H](Cc1ccc(F)cc1)C(=O)OC[C@@H](Cc1c[nH]c2ccccc12)NC(=O)[C@@H](CC=C)CC(=O)NCCO	-47%	?	?	?	?	?
Cc1ccc(/C=N/NC(=O)c2cc(C)oc2C)cc1	-60%	16µM*	2%	?	23µM*	21µM*
COc1cccc(C(=O)Nc2cccc(C(=O)OCc3cc(=O)n4c(C)csc4n3)c2)c1	-24%	?	-28%	·	?	·
CC(Cc1cccs1)NC(=O)Nc1ccc(Cl)c(Cl)c1 (stereo not drawn)	-43%	23µM*	?	?	23µM*	?
COC(=O)[C@@]1(Cc2ccccc2)[C@@H]2C(=CC(=O)[C@H]2CC(=O)C(=O)N(C)C)CN1C(=O)c1ccccc1	-51%	8.2µM*	?	16µM*	9.2µM*	21µM*
Cc1ccccc1Cn1cccc1/C=C1/C(=N)N2C=CSC2=NC1=O	-36%	29µM*	189%	?	18µM*	?

Source: PubChem BioAssay
